# Experimental data: PubChem BioAssay (NCATS)
# Results filed as inconclusive are left out. The source made the active and inactive calls. Unless noted, calls follow the shape of the dose curve; as a rule, active = well fitted curve in either direction with a large enough effect (not every such curve was filed as active); inconclusive = small, poorly fitted or top-dose-only effect, or another doubt; inactive = flat fitted curve, though single readings scatter.
# Experiments:
# [1] = target: Lysosomal acid glucosylceramidase (Homo sapiens) (UniProt P04062); test: Glucocerebrosidase-p2 (AID 348; in the data active = potency below about 10 µM; also: potency is read from the fitted curve at half-maximal effect); conditions: purified GBA, blue fluorogenic substrate, 40 min
# Lysosomal acid glucosylceramidase (Homo sapiens), sequence (P04062 whole entry, looked up): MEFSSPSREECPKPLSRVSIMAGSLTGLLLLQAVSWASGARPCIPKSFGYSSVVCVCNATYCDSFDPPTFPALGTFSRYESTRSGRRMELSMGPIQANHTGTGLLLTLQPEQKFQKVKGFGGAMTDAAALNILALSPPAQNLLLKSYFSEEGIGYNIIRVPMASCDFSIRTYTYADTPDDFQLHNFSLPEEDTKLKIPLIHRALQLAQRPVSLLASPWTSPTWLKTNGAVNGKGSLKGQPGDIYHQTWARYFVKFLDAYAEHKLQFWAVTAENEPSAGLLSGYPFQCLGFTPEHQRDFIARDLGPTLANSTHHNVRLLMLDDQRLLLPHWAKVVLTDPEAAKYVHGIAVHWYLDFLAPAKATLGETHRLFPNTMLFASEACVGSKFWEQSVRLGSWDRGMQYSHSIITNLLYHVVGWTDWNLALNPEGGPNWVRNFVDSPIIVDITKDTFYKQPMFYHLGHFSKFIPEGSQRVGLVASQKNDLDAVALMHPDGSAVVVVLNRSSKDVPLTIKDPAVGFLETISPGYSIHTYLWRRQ
# In short: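 Compounds titrated from 0.6 nM upwards against 0.2 nM enzyme in pH 5.9 citric acid/KH2PO4, taurocholate, tween-20; blue fluorogenic substrate 80 uM, 40 min room temperature, stopped and read Ex 365/Em 440 for AC50.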
# [2] = AP1 Signaling Pathway (AID 357); conditions: ME-180 AP-1-bla reporter, EGF-induced, beta-lactamase ratio, 5 h; at 7.69 µM (top of the series) unless noted;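 also: ME-180 reporter cells stimulated with EGF at its EC50 level; % is scaled to controls: 0 for no effect and ±100 for the full control effect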
# In short: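 In this screen, ME-180 cells in Opti-MEM with 0.5% dialyzed FBS received EC50 EGF and compound titrations for 5 h. AP-1 reporter beta-lactamase was detected via CCF4 ratio, giving AC50 for positive and negative modulators.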
# [3] = NFAT Signaling Pathway (AID 444); conditions: Jurkat NFAT-bla M1, carbachol, beta-lactamase ratio, 5 h; at 7.69 µM (top of the series) unless noted;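 also: carbachol stimulus at about its EC50 of 1 µM final; % is scaled to controls: 0 for no effect and ±100 for the full control effect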
# In short: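 Jurkat cells with NFAT-driven β-lactamase reporter and co-expressed M1 receptor, stimulated with carbachol (final 1 uM, ~EC50), compound titration, 5 h at 37 °C. CCF4 loaded 1 h at RT; 460/530 nm ratio gave %activity and AC50.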
# [4] = Stat Signaling Pathway (AID 446); conditions: ME-180 SIE beta-lactamase reporter, IL-6 stimulated, 5 h; at 7.69 µM (top of the series) unless noted;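 also: ME-180 cervical cancer cells given 40 pM IL-6 alongside compound; SIE-controlled beta-lactamase reporter measured as 460/530 nm FRET emission ratio; % is scaled to controls: 0 for no effect and ±100 for the full control effect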
# In short: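 ME-180 cells carrying a SIE-driven beta-lactamase reporter are stimulated with 40 pM IL-6 for 5 h at 37C in the presence of compound. The 460/530 nm FRET substrate ratio is read after 2.5 h at RT. Data are normalised to 300 pM IL-6 and to 125 nM JAK inhibitor controls.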
# [5] = target: Glucocorticoid receptor (Homo sapiens) (UniProt P04150); test: GR-EFC Redistribution (AID 451; calls by dose curve; also: potency is read from the fitted curve at half-maximal effect); conditions: CHO-K1 GR-EFC translocation, beta-gal luminescence, 2 h
# Glucocorticoid receptor (Homo sapiens), sequence (P04150 whole entry, looked up, the tested form may be a part): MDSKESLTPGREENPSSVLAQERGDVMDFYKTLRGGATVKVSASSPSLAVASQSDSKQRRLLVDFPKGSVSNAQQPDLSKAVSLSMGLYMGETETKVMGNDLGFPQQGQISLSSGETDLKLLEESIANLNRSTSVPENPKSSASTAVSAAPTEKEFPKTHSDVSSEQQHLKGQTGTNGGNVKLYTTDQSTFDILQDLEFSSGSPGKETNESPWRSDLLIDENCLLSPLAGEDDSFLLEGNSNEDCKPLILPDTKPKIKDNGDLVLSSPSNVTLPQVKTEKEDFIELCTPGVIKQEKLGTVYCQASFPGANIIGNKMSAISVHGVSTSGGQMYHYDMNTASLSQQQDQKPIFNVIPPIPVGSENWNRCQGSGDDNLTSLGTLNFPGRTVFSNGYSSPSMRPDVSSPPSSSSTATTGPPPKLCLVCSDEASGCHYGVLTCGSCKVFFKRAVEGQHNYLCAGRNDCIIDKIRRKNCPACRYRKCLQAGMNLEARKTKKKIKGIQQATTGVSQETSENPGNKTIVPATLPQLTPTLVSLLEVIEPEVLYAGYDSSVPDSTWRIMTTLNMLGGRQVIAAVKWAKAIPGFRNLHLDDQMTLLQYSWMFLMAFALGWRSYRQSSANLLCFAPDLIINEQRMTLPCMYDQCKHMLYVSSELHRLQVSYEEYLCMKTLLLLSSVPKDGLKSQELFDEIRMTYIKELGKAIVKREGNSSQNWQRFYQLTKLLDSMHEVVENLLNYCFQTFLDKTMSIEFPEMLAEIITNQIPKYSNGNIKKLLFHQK
# In short: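 CHO-K1 cells expressing nuclear EA and GR-ED fragments of b-gal; compounds titrated up to 46 uM final, 2 h at 37 C. GR nuclear translocation read as complemented b-gal luminescence after 1 h RT detection.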
# [6] = target: Mitogen-activated protein kinase 10 (Mus musculus) (UniProt Q61831); test: JNK3 AlphaScreen Assay (AID 530); conditions: JNK3 lysate, c-Jun phosphorylation; series mostly up to 57.1 µM;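 also: kinase came from lysate of stimulated human HepG2 cells; signal reports phosphorylation of biotinylated GST-cJun 1-79 at Ser73 with 10 µM ATP; % is scaled to controls: 0 for no effect and ±100 for the full control effect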
# In short: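 qHTS format: compounds tested as titrations against IL-1beta/TNF-alpha-activated HepG2 lysate JNK3 with biotin-GST-cJun substrate and 10 uM ATP at room temperature. Loss of anti-phospho-cJun AlphaScreen signal indicates inhibition.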
# [7] = target: 3',5'-cyclic-AMP phosphodiesterase 4B (Homo sapiens) (UniProt Q07343); test: qHTS Assay for Inhibitors of PDE-IV (AID 607; active = well fitted activation curve with a large enough effect in the main read-out, with a control signal flat, not every such curve was filed as active; also: % of control where 0% means no effect); conditions: HEK293 ACTOne CNG channel cells, membrane potential fluorescence; series mostly up to 22.9 µM
# 3',5'-cyclic-AMP phosphodiesterase 4B (Homo sapiens), sequence (Q07343 whole entry, looked up): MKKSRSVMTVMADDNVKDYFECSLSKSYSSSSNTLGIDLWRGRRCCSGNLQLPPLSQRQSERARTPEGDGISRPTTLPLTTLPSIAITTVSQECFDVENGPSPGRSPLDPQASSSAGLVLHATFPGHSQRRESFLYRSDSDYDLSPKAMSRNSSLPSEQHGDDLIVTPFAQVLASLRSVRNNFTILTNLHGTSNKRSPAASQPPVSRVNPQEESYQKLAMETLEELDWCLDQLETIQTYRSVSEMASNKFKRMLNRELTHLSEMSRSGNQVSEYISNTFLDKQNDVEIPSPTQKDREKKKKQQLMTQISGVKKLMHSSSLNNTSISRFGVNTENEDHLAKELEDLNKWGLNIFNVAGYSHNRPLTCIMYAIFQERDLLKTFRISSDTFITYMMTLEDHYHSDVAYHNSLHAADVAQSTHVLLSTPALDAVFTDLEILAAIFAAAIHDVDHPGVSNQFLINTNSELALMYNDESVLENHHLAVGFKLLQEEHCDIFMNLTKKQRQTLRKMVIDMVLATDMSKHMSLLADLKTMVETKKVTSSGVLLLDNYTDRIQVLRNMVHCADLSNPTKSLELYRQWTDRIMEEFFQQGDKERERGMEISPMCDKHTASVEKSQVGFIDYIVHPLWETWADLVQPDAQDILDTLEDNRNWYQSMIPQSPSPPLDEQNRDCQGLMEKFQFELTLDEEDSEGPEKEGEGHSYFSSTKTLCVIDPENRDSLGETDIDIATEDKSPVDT
# In short: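 HEK293 ACTOne cells with CNG channel (1000/well), endogenous PDE4; membrane potential dye, compounds up to 22.9 uM final. Fluorescence Ex 535/Em 590; RO 20-1724 (100 uM final) as reference.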
# [8] = qHTS Assay for Lipid Storage Modulators (AID 1519; calls by dose curve); conditions: Drosophila S3 cells, BODIPY lipid droplet/cell ratio, laser cytometry, cells loaded with oleic acid; for activity change, negative = inhibition: at 57.5 µM (top of the series)
# In short: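 Cells seeded at 5,000 per well were treated with compounds over a concentration series and loaded with oleic acid (400 uM, as added). Lipid droplet fluorescence (488 nm excitation, 500-530 nm channel) was read by laser-scanning cytometry and normalized to 20 uM Triacsin C.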
# [9] = Primary qHTS for small molecule stabilizers of the endoplasmic reticulum resident proteome: Secreted ER Calcium Modulated Protein (SERCaMP) assay (AID 1508630; active = well fitted inhibition curve with a large enough effect; also: % is scaled to controls: 0 for no effect and ±100 for the full control effect); conditions: SH-SY5Y GLuc-SERCaMP (Gaussia luciferase released on ER calcium loss) secretion, thapsigargin, luminescence; series mostly up to 38.4 µM
# In short: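 GLuc-SERCaMP-expressing SH-SY5Y cells, pretreated 16 h with compound, are challenged with thapsigargin to empty ER calcium stores; after 4 h, coelenterazine is added directly to the medium and luminescence is imaged.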
# [10] = measured here: cell count channel max response
# [11] = measured here: lipid channel max response
Structure (SMILES),Potency [1],"activity change, negative = inhibition [2]","activity change, negative = inhibition [3]","activity, negative = inhibition [4]",Potency [5],Potency [6],Potency [7],"activity change, negative = inhibition [8]","max response [8, 10]","max response [8, 11]",outcome [9]
CC(C)CN1CC[C@@]2(CCCN(C(=O)c3cccc(F)c3)C2)C1,> 11.4 µM (inactive),-9.55% (inactive),-0.696% (inactive),6.14% (inactive),> 46 µM (inactive),inactive,inactive,1.5% (inactive),13.4%,19.5%,inactive
COc1ccc(C(=O)N2CCC[C@@]3(CCN(c4ncccn4)C3)C2)cc1,> 11.4 µM (inactive),-20.4% (inactive),4.77% (inactive),1.38% (inactive),> 46 µM (inactive),inactive,inactive,4.06% (inactive),3.46%,12.1%,inactive
Cc1noc(C)c1C(=O)N1CCC[C@@]2(CCN(c3ccccn3)C2)C1,> 11.4 µM (inactive),-5.91% (inactive),-10.2% (inactive),-3.33% (inactive),> 46 µM (inactive),inactive,inactive,-1.14% (inactive),20%,24.9%,inactive
CC(=O)N1CCC2(CCCN(C(=O)Nc3cccc(C#N)c3)C2)CC1,> 11.4 µM (inactive),-1.46% (inactive),-5.5% (inactive),4.81% (inactive),> 46 µM (inactive),inactive,inactive,0.477% (inactive),12.8%,15.6%,inactive
COc1ccc(C(=O)N2CCC[C@@]3(CCN(c4ccccn4)C3)C2)cc1,> 11.4 µM (inactive),-10.4% (inactive),-4.97% (inactive),-7.47% (inactive),> 46 µM (inactive),inactive,inactive,5.2% (inactive),13.5%,23.4%,inactive
COC(=O)N1CCC[C@@]2(CCN(C(=O)NC(C)C)C2)C1,> 11.4 µM (inactive),-4.17% (inactive),-22.1% (inactive),8.06% (inactive),> 46 µM (inactive),inactive,inactive,2.29% (inactive),-6.98%,-3.79%,inactive
Cc1noc(C)c1C(=O)N1CCC2(CC1)CN(Cc1cc(C(F)(F)F)cc(C(F)(F)F)c1)C2,> 11.4 µM (inactive),-7.95% (inactive),-16.8% (inactive),-3.94% (inactive),> 46 µM (inactive),inactive,inactive,-4.32% (inactive),-1.83%,-4.57%,inactive
COc1ccc(C(=O)N2CCC[C@@]3(CCN(c4ccncc4)C3)C2)cc1,> 11.4 µM (inactive),-1.81% (inactive),-12.2% (inactive),-6.9% (inactive),> 46 µM (inactive),inactive,inactive,0.196% (inactive),-12%,-10.7%,inactive
O=C(c1cccc(F)c1)N1CCC[C@@]2(CCN(c3ncccn3)C2)C1,> 11.4 µM (inactive),-17.6% (inactive),10.1% (inactive),1.15% (inactive),> 46 µM (inactive),inactive,inactive,3.33% (inactive),7.74%,15.7%,inactive
COc1ccc(NC(=O)N2CC[C@@]3(CCCN(C(C)=O)C3)C2)cc1,> 11.4 µM (inactive),-3.83% (inactive),13.8% (inactive),6.12% (inactive),> 46 µM (inactive),inactive,inactive,5.28% (inactive),4.36%,12%,inactive
Cn1cccc1C(=O)N1CCC2(CC1)CN(C(=O)Nc1cccc(F)c1)C2,> 11.4 µM (inactive),5.05% (inactive),6.99% (inactive),-4.36% (inactive),> 46 µM (inactive),inactive,inactive,2.3% (inactive),-3.47%,0.81%,inactive
COC(=O)N1CCC[C@@]2(CCN(c3ccccc3)C2)C1,> 11.4 µM (inactive),-10.2% (inactive),-9.75% (inactive),7.98% (inactive),> 46 µM (inactive),inactive,inactive,-12.5% (inactive),14%,-1.29%,inactive
O=C(Nc1cccc(F)c1)N1CC2(CCN(C(=O)c3ccco3)CC2)C1,> 11.4 µM (inactive),-3.07% (inactive),4.39% (inactive),1.12% (inactive),> 46 µM (inactive),inactive,inactive,5.94% (inactive),1.85%,13.6%,inactive
CC(C)NC(=O)N1CC[C@@]2(CCCN(C(=O)c3cnccn3)C2)C1,> 11.4 µM (inactive),7.64% (inactive),11.4% (inactive),4.04% (inactive),> 46 µM (inactive),inactive,inactive,3.99% (inactive),-1.16%,5.89%,inactive
CS(=O)(=O)N1CCC2(CC1)CN(C(=O)Nc1cccc(F)c1)C2,> 11.4 µM (inactive),0.393% (inactive),3.65% (inactive),13.3% (inactive),> 46 µM (inactive),inactive,inactive,5.56% (inactive),15.2%,24.9%,inactive
